Out of some 53,000 sequences screened, about 3,700 (7%) were called active.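 How the source made its calls: active means gene knockdowns whose robust z-score for IL-1 alpha signal is at least 2 or at most -2, so actives lie on both sides; inactive means the rest.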 Only a selection was taken, and actives are over-represented in it overall.

The assay is described as follows: Components of the Cytosolic LPS Sensing Pathway: Gene Identification via Genome-wide siRNA Screen.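 Further: robust z of the log signal after scaling to non-targeting control siRNA wells of the plate.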 The conditions noted are these: RAW264.7 macrophages, IL-1a HTRF, actives lie on both sides, screened at 100 nM (by protocol), cells primed 5 h with Pam3CSK4 first. A digest of the protocol:
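Mouse macrophage line RAW264.7 is transfected with siRNA (100 nM final), grown 48h, primed with TLR ligand Pam3CSK4 5 h and given intracellular LipidA 24 h. IL-1a in supernatant is read by HTRF and viability by luminescence.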
With GGUCAUCAAUGCCACAGCUTT against Lpo, the z-score was -2.24 (active). As for CCUUUUCAAGCUAACAACATT against Gba2, the z-score was -0.0808 (inactive). Take CCAAGUAAGGACUAUAGAGTT against Gpatch2: the z-score is -1.02 (inactive). On to GCCUAAUGCCAACUCACAATT against Samd7, for which the z-score is -1.49 (inactive). In the case of GAAAGGAAAGCUAGCCAUGTT against Gm5622 it was 0.614 (inactive); in that of GGAAAUAUUGUCAUCAUGGTT against Olfr1302, -0.483 (inactive); in that of GGACACCACCAAUCUUGACTT against Arsg, -1.57 (inactive).

As for GGCCCAAGAGAACAUCAAATT against Speer2, the z-score was -2.16 (active). On to GGAAGAUGGGCGACUCUAUTT against Pkmyt1, for which the z-score is 0.176 (inactive).

For GGAAAGAAGAACCAAGCUCTT against Med6, the z-score was -1.01 (inactive). For GCCAUCUACUCUUUAAAUATT against Pdha1, the z-score is 0.351 (inactive). Turning to GGGACACGAUGAGGAGUCATT against Cfap410, the z-score was -2.21 (active). In the case of GGACCUCCCACAGUGUUAUTT against Enpp2, the z-score is -0.574 (inactive). Turning to GGUCUAUGAAGAGAAGACUTT against Mtres1, the z-score was 0.8 (inactive). In the case of CCUCGUUCCUUUGAAAUCATT against Gfi1 it was 0.255 (inactive); in that of CCAUAUCAGGCAUAGCAGUTT against Nthl1, -0.772 (inactive). As for CGGCCUAACAGCCAGACUUTT against 1700013G24Rik, the z-score is 0.9 (inactive). Consider GGCUUGAUUGCAUCUUUAUTT against Ebpl, for which the z-score is -0.765 (inactive). In the case of CCUAAAUCCUGCUAGGCGUTT against Cbln1 it was -1.03 (inactive). On to GGGUAGUUUUGACUUUGUUTT against Schip1, for which the z-score was 0.472 (inactive). Take GGAUACCCUGGAGUUUAUATT against Prss42: the z-score is 0.941 (inactive). In the case of GCAAGACCCUUCGAGUGAATT against Nkd2 it was -1.2 (inactive); in that of GCGGCAUGGACUUAGUAAATT against Fbxo5, 3.11 (active); in that of GGAAUUCCUCUGUAUGAAATT against Pgr, -0.824 (inactive). Consider “GCUUCCAAGAUGGAACUACTT against Psmb10”, for which the z-score was 0.657 (inactive).

On to GGUUCUAUGCUGAAGGUCATT against Lhfpl2, for which the z-score is 0.358 (inactive). On to GGCAGAGCUCAAAAAGAAATT against Ankrd1, for which the z-score was -1.94 (inactive).

For GGAUCCUCUUCUAUCUUUATT against Pycr1, the z-score is -1.27 (inactive).

As for CCCAGUGGUUUUAAAGCAUTT against Commd3, the z-score was -1.64 (inactive).

GGAGAAGAGUCAAGAGCUCTT against Vxn: the z-score is 0.103 (inactive). Turning to CGAUCGUAUUCAAUGGAAATT against Rims2, the z-score is -0.998 (inactive). For GUGACAAUGAAAAAUGUGUTT against Clec4b1, the z-score was -2.42 (active). Turning to GCCAUAUGAUAAUAUAGAGTT against Gbp6, the z-score was -0.574 (inactive). With GGUCUUUGACAGAAUAAAATT against Yipf1, the z-score was 1.94 (inactive).

GGCCUGGAUUCCUUAACAATT against Lgi1: the z-score was -3.23 (active). Then GCAUGCUUUCUGAAUACAATT against Cdk8, with 2.17 (active); and CCCUGUAUAUUGCAUUUCCTT against Pcdhb21, with 0.198 (inactive); and GCUAUUCUGUCUACGUGUATT against H2bc18, with -0.356 (inactive). As to GGACAGCAGCAACAACAUCTT against Dnase1l3, the z-score was -2.04 (active).

For the sequence GGCAACUAAGGCUAAGAAGTT against H1f4, the z-score is -1.89 (inactive). Consider GCCAUUACCCGGUAUAUGATT against Sesn1, for which the z-score was -1.96 (inactive). Then GGUCAACAUUUGCUGUAAGTT against Inhba, with -0.599 (inactive); and GGAAAACAAGUGGAAAGGGTT against C130071C03Rik, with 1.54 (inactive); and GCCCAUUGUAUGACUGCCGTT against Gfra2, with 3.21 (active). GCAGGUCUUACCAGAUCGATT against Thap3: the z-score is -0.765 (inactive). For GGGCAAGUAUGGGCAGUUCTT against Ppp1ca, the z-score was 0.0965 (inactive). With GGGAAAUCAGAUAAAGCCCTT against Myl12a, the z-score is 0.874 (inactive). Turning to GGCGCACAAAGCUGUUCUUTT against Zbtb43, the z-score was -0.87 (inactive). Regarding GCCCUAGGAGGAACUGAGUTT against Olfr458, the z-score is -2.54 (active). GGAACCACACCAUGUGAAATT against Prdm5: the z-score was 0.828 (inactive). Consider GGAGAAAUUGCCUUUGAUCTT against Pdik1l, for which the z-score is 0.416 (inactive). In the case of GGAGAUUCAGAAUUACUGATT against Krit1 it was -0.818 (inactive); in that of GCUUCAUGGAUGCAAUUGATT against Adhfe1, -0.659 (inactive); in that of GCACAAUUUCGUGUGAGCUTT against Sfxn5, 0.643 (inactive). For the sequence GGGUCCUUUUUAGCUGUAGTT against Vdac1, the z-score is 3.83 (active).

Take GGACAAGGCCCUCAUGAUUTT against Nek8: the z-score was -0.468 (inactive).

With CCAGCUUGUUACUAAGUAATT against Mgat3, the z-score was -0.227 (inactive). As to GGCGUGAUAGCUGGACUUATT against Eola1, the z-score is 0.439 (inactive).

Consider GUUCCACCAGAUUUUCUAATT against Vmn1r28, for which the z-score is 2.6 (active). GGAUUAGCUCUACAGAAGGTT against Olfr1031: the z-score is 1.67 (inactive).

On to GGAAUCACAAGGUAUUUUCTT against Spo11, for which the z-score was -0.237 (inactive). With GGAAGAAAAAAACUUCGUUTT against Gabrg3, the z-score was 0.186 (inactive). As for GGGAUUGUGUGAAUCAUACTT against Tmem230, the z-score was -1.27 (inactive). Then GCUUCUGUUCGUUACGUCCTT against Ndufc2, with 2.55 (active); and GCCCAAGGAGGCAUUGAUATT against Fbxo8, with -0.653 (inactive). In the case of ACCUUUGUCCUUUUGUUGUTT against Defb15, the z-score is 2.01 (active). Then GGAAGAACUUGUCUCUUUUTT against Tmtc2, with 0.501 (inactive); and GAGUGUCCGAUAGACCGUUTT against Rbm4, with -0.429 (inactive).

(Values after PubChem BioAssay AID1508600 (Functional Genomics Laboratory (NCATS/FGL), 2020).)
